The record followed here is PubChem BioAssay (EPA / NIEHS).

Assay [1] in a line: Tanguay_ZF_120hpf_AXIS_legacy: (Legacy) Oregon State University Tanguay Lab 120 Hour Post-fertilization zebrafish Assay for Body Axis Malformation (AID 2283635).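 For AC50: potency for an increased fraction of larvae scored with body axis malformation.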 An outline of the steps: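 Each dechorionated embryo was exposed alone from 6 hpf, with DMSO at 0.64% (vol/vol) and trimethyltin chloride 5 uM as positive control. Axis malformation was recorded at 120 hpf unless the embryo had died.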

Assay [2] is described as follows: Tanguay_ZF_120hpf_EYE_legacy: (Legacy) Oregon State University Tanguay Lab 120 Hour Post-fertilization zebrafish Assay for Eye Malformation (AID 2283636).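 Note: binary presence or absence of eye malformation scored by brightfield in 120 hpf larvae.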 An outline of the steps: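 Static waterborne exposure of dechorionated zebrafish embryos (strain Tropical 5D), 6 to 120 hpf, sealed plates at 28C, 0.64% DMSO vehicle. Eye malformation is scored as a binary endpoint, with gain of signal analysed relative to DMSO.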

A short description of assay [3]: Tanguay_ZF_120hpf_SNOU_legacy: (Legacy) Oregon State University Tanguay Lab 120 Hour Post-fertilization zebrafish Assay for Snout Malformation (AID 2283637). An outline of the steps:
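Dechorionated zebrafish, individually housed from 6 hpf in covered, sealed wells at 28C with 0.64% DMSO vehicle, were examined at 120 hpf for snout malformation. Responses were binary and analysed positive-direction relative to DMSO.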

Assay [4] can be described thus: Tanguay_ZF_120hpf_OTIC_legacy: (Legacy) Oregon State University Tanguay Lab 120 Hour Post-fertilization zebrafish Assay for Otic Vesicle Malformation (AID 2283639). An outline of the steps: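 Brightfield scoring at 120 hpf, binary present/absent; DMSO negative control, 5uM trimethyltin chloride positive control. Static exposure at 28C, final DMSO 0.64% (vol/vol). Dead embryos not scored for malformation.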

Assay [5] in a line: Tanguay_ZF_120hpf_PE_legacy: (Legacy) Oregon State University Tanguay Lab 120 Hour Post-fertilization zebrafish Assay for Pericardial Edema (AID 2283640).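 For AC50: potency for increased incidence of pericardial edema versus DMSO baseline.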 An outline of the steps:
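Zebrafish larvae are exposed from early development to 120 hpf at 28C, with 0.64% DMSO final. Each surviving larva receives a yes/no pericardial edema call by brightfield imaging, analysed relative to the DMSO baseline.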

Assay [6] in a line: Tanguay_ZF_120hpf_BRAI_legacy: (Legacy) Oregon State University Tanguay Lab 120 Hour Post-fertilization zebrafish Assay for Brain Malformation (AID 2283641). An outline of the steps: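 Static exposure of staged wild-type embryos until 120 hpf, kept at 28C with light excluded and final DMSO of 0.64% (vol/vol). Presence or absence of brain malformation was noted under brightfield; mortality precluded scoring.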

Assay [7] can be described thus: Tanguay_ZF_120hpf_SOMI_legacy: (Legacy) Oregon State University Tanguay Lab 120 Hour Post-fertilization zebrafish Assay for Somite Malformation (AID 2283647). An outline of the steps:
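Somitogenesis defects are recorded as binary calls in whole larvae at 120 hpf after continuous static chemical exposure starting at 6 hpf in dechorionated 5D embryos. DMSO serves as negative control and baseline.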

Assay [8] is described as follows: Tanguay_ZF_120hpf_PFIN_legacy: (Legacy) Oregon State University Tanguay Lab 120 Hour Post-fertilization zebrafish Assay for Pectoral Fin Malformation (AID 2283648).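 Note: each larva judged yes or no for fin defect by brightfield with dead larvae skipped.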 An outline of the steps:
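Scoring of pectoral fin malformation was binary, made at 120 hpf on larvae exposed statically from 6 hpf after enzymatic chorion removal. Activity was fitted upward relative to DMSO controls at 0.64% (vol/vol).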

The nature of assay [9]: Tanguay_ZF_120hpf_CFIN_legacy: (Legacy) Oregon State University Tanguay Lab 120 Hour Post-fertilization zebrafish Assay for Caudal Fin Malformation (AID 2283649). An outline of the steps: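 Single dechorionated 5D wild-type embryos are dosed at 6 hpf (final DMSO 0.64%) and held statically at 28C. Caudal fin malformation is recorded as present or absent at 120 hpf under brightfield, excluding dead embryos.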

Assay [10] can be described thus: Tanguay_ZF_120hpf_CIRC_legacy: (Legacy) Oregon State University Tanguay Lab 120 Hour Post-fertilization zebrafish Assay for Circulatory Malformation (AID 2283651). An outline of the steps: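 Static exposure, 6–120 hpf, 28C, sealed and dark; one dechorionated 5D embryo/well; DMSO 0.64% v/v final. Binary circulation endpoint by brightfield; dead embryos not scored.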

The nature of assay [11]: Tanguay_ZF_120hpf_SWIM_legacy: (Legacy) Oregon State University Tanguay Lab 120 Hour Post-fertilization zebrafish Assay for Swim Bladder Malformation (AID 2283654).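 Note: swim bladder malformation in each larva scored yes or no under brightfield.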 An outline of the steps: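 Static waterborne exposure of single dechorionated Tropical 5D zebrafish embryos, 6–120 hpf, 28C, 0.64% DMSO final. Read-out: swim bladder malformation, present/absent, relative to DMSO negative control; trimethyltin chloride 5uM served as positive control.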

Assay [12] can be described thus: Tanguay_ZF_120hpf_NC_legacy: (Legacy) Oregon State University Tanguay Lab 120 Hour Post-fertilization zebrafish Assay for Notochord and Tail Malformation (AID 2283656). An outline of the steps:
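Binary notochord-distortion calls, made by brightfield inspection, form the read-out; activity is fitted in the positive direction against DMSO. Exposure ran statically from 6 to 120 hpf at 28C with 0.64% DMSO.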

Assay [13] in a line: Tanguay_ZF_120hpf_PIG_legacy: (Legacy) Oregon State University Tanguay Lab 120 Hour Post-fertilization zebrafish Assay for Pigmentation Malformation (AID 2283650). An outline of the steps:
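Endpoint is incidence of abnormal pigmentation at 120 hpf in dechorionated 5D zebrafish exposed singly from 6 hpf at 28C, DMSO vehicle at 0.64%. Embryos dying by 24 or 120 hpf are excluded from scoring.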

Assay [14] in a line: Tanguay_ZF_120hpf_TRUN_legacy: (Legacy) Oregon State University Tanguay Lab 120 Hour Post-fertilization zebrafish Assay for Truncated Body (AID 2283655). An outline of the steps: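 Single dechorionated zebrafish embryos received test chemical from 6 hpf in 0.64% DMSO, kept at 28C. At 120 hpf, brightfield inspection noted any truncated body.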
A short description of assay [15]: Tanguay_ZF_120hpf_JAW_legacy: (Legacy) Oregon State University Tanguay Lab 120 Hour Post-fertilization zebrafish Assay for Jaw Malformation (AID 2283638).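 For AC50: active means more embryos with jaw malformation than DMSO controls.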 An outline of the steps:
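Wild-type 5D embryos, chorion removed at 4 hpf, dosed singly from 6 hpf; 28C static, sealed, foil-covered, to 120 hpf. Endpoint: jaw defect yes/no (brightfield); mortality excludes scoring.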

In assay [16] the test system is Thyroperoxidase (TPO), gene 54314. As to the kind of experiment: CCTE_Simmons_AUR_rTPO: CCTE's Amplex UltraRed Assay for Thyroperoxidase (TPO) Inhibition, Simmons Lab (AID 2283662).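 For AC50: potency for loss of signal meaning inhibition of peroxidase activity.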 An outline of the steps: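 Cell-free peroxidase activity assay using rat thyroid gland microsomes with excess H2O2 (300 uM) and 25 uM Amplex UltraRed. Compounds tested from 5 nM to 87.5 uM; fluorescence measured after 30 min at 37C, analysed relative to DMSO baseline.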

Results filed as inconclusive are left out. Activity calls are given as the source filed them. Rule for the calls: active = hit-call score of the fitted dose curve at least 0.9, where 1 is the maximum; inconclusive = response in the unintended direction; inactive = score below 0.9.

As to `CCCCCCCCCCCCCCO`, the outcome in assay [1], in assay [2], in assay [3], in assay [4], in [5] and in assay [6] was inactive. The outcome in assay [7], in assay [8], in [9], in assay [10], in assay [11] and in assay [12] was inactive.

Take `Nc1ccn([C@@H]2O[C@H](CO)[C@@H](O)[C@@H]2O)c(=O)n1`: the outcome in assay [1], in [2], in [3], in [4], in [5] and in [6] was inactive. Besides, the call in assay [7], in [8], in assay [9], in assay [13], in [10] and in assay [11] was inactive. In addition, the call in [14] and in assay [12] was inactive.

In the case of `NNC(=O)c1ccncc1`, the result in assay [1], in assay [2], in assay [3], in [15], in assay [4] and in assay [5] was inactive. Moreover, the result in assay [6], in [7], in [8], in assay [9], in assay [13] and in assay [11] was inactive. Besides, the call in [14] and in assay [12] was inactive. In addition, the AC50 in [16] was 1.92 µM (active).

Take `CC(C)C(=O)Nc1ccc([N+](=O)[O-])c(C(F)(F)F)c1`: the outcome in assay [1], in assay [2], in [3], in assay [15], in assay [4] and in [5] was inactive. Moreover, the compound was classed as inactive in assay [6], in assay [7], in assay [8], in [9], in assay [13] and in assay [10]. Further, the compound was classed as inactive in [11], in assay [14] and in [12].

Turning to `c1ccc(C(O[C@@H]2CCCN(CCc3ccc4c(c3)OCO4)C2)c2ccccc2)cc1`, the AC50 in assay [1] was 34.7 µM (active); in [2], 36.5 µM (active); in assay [3], 44.2 µM (active); in assay [15], 44.8 µM (active); in [4], 45.8 µM (active); in assay [5], 36 µM (active). Further, the AC50 was 42 µM (active) in [6], 33.4 µM (active) in assay [8], 37.2 µM (active) in assay [9] and 42.4 µM (active) in assay [13]. Besides, the call in assay [7], in assay [10], in [11] and in assay [12] was inactive.

`CC(=O)c1ccccc1`: the call in assay [1], in assay [2], in assay [3], in assay [15], in assay [4] and in [5] was inactive. In addition, the result in assay [6], in [7], in [8], in assay [9], in assay [13] and in [10] was inactive. The call in assay [11] and in [12] was inactive.

Turning to `C[C@@H](Oc1ccc(CNC(=O)c2cccnc2Oc2ccc3c(c2)OCO3)c(F)c1)C(=O)O`, the result in [1], in [2], in assay [3], in [4], in assay [5] and in [6] was inactive. Also, the outcome in [7], in assay [8], in assay [9], in [13] and in assay [11] was inactive. Moreover, the AC50 in [16] is 22.2 µM (active).

`O=S1(=O)CCCO1`: the outcome in [1], in [2], in [3], in assay [4], in assay [5] and in [6] was inactive. In addition, the outcome in assay [7], in assay [8], in [9], in assay [13], in [10] and in assay [11] was inactive. Further, the call in [14] and in [16] was inactive.

Turning to `CCN(CC)C(=S)SSC(=S)N(CC)CC`, the AC50 was 0.36 µM (active) in assay [1]; 1.4 µM (active) in assay [2]; 1.4 µM (active) in assay [3]; 1.22 µM (active) in assay [5]; 0.619 µM (active) in assay [7]; 5.12 µM (active) in [10]. Moreover, the AC50 is 1.1 µM (active) in assay [11], 0.904 µM (active) in [14] and 0.112 µM (active) in [12]. Moreover, the compound was called inactive in [4], in [6], in [8], in [9] and in assay [13].

Turning to `CCOC(N)=O`, the compound was classed as inactive in assay [1], in assay [2], in [3], in assay [15], in [4] and in assay [6]. Besides, the result in [7], in [8], in assay [9], in assay [13], in assay [10] and in assay [11] was inactive. Besides, the compound was called inactive in assay [12].

For `O=C(O)c1cccc(C[C@@H]2COc3ccc(OCc4nc5cc(F)ccc5s4)cc3[C@@H]2O)c1`, the AC50 in assay [1] is 5.78 µM (active); in assay [3], 3.99 µM (active); in assay [5], 0.953 µM (active). In addition, the outcome in assay [2], in assay [4], in [6], in assay [7], in assay [8] and in assay [9] was inactive. Also, the compound was called inactive in assay [10], in assay [11] and in assay [14].

With `CC[C@H](C)C(=O)O[C@H]1C[C@H](O)C=C2C=C[C@H](C)[C@H](CC[C@@H](O)C[C@@H](O)CC(=O)O)[C@H]21`, the outcome in assay [1], in assay [2], in assay [3], in [15], in assay [4] and in [5] was inactive. The compound was called inactive in [6], in [7], in assay [8], in assay [9], in assay [10] and in assay [11]. The call in assay [14] and in assay [12] was inactive.

As to `CCCc1ccccc1`, the compound was called inactive in assay [1], in assay [2], in [3], in [4], in assay [5] and in assay [6]. The call in assay [7], in assay [8], in [9], in assay [13], in assay [10] and in assay [11] was inactive. In addition, in assay [12], the outcome was inactive.

As for `NC(=O)N1c2ccccc2C=Cc2ccccc21`, the call in assay [1], in assay [2], in assay [3], in assay [15], in assay [4] and in [5] was inactive. Moreover, the call in assay [6], in assay [7], in assay [8], in assay [9], in assay [13] and in assay [10] was inactive. Further, the outcome in [11], in assay [14] and in [12] was inactive.

In the case of `CCCCOC(=O)c1ccccc1`, the outcome in [1], in assay [2], in assay [3], in assay [15], in assay [4] and in assay [5] was inactive. In addition, the result in [7], in assay [9], in [13], in assay [11] and in assay [12] was inactive.

As for `O=C(NO)C1(NS(=O)(=O)c2ccc(Oc3ccc(F)cc3)cc2)CCOCC1`, the call in assay [1], in assay [2], in [3], in [15], in assay [4] and in [5] was inactive. Besides, the result in assay [6], in assay [7], in assay [8], in assay [9], in assay [13] and in assay [10] was inactive. The call in assay [11] and in assay [12] was inactive. The AC50 in [16] was 18.1 µM (active).
